Measured values published in paper PMC5540273 (PLoS ONE, 2017).

Key:
Details in all cases: concentration: 1 μM,replicates: in singlicate; n = 1
[1] = test system: MAPKAPK5
[2] = test system: MARK1
[3] = test system: MARK2
[4] = test system: MARK3
[5] = test system: MARK4
[6] = test system: MAST1
[7] = test system: T1, MEK1
T1 construct: gene MAP2K1

[8] = test system: T2, MEK2
T2 construct: gene MAP2K2

[9] = test system: T3, MEK3
T3 construct: gene MAP2K3

[10] = test system: T4, MEK4
T4 construct: gene MAP2K4
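Further: KINOMEscan kinase panel screen.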

CC(C)Nc1cc(-c2ccc3c(N)n[nH]c3c2)nc(N)n1 [GSK2221681]
%Inh [1]: 0% | %Inh [2]: 0% | %Inh [3]: 0% | %Inh [4]: 0% | %Inh [5]: 0% | %Inh [6]: 0% | %Inh [7]: 0% | %Inh [8]: 0% | %Inh [9]: 0% | %Inh [10]: 17%

O=C(NCCNc1ccnc(NCc2ccc(F)cc2)n1)c1cc2ccccc2s1 [GSK1379944]
%Inh [1]: 0% | %Inh [2]: 0% | %Inh [3]: 0% | %Inh [4]: 0% | %Inh [5]: 0% | %Inh [6]: 0% | %Inh [7]: 0% | %Inh [8]: 0% | %Inh [9]: 0% | %Inh [10]: 1%

CNC(=O)c1ccccc1Sc1ccc2c(/C=C/c3ccccn3)n[nH]c2c1
%Inh [1]: 0% | %Inh [2]: 0% | %Inh [3]: 35% | %Inh [4]: 1% | %Inh [5]: 6% | %Inh [6]: 0% | %Inh [7]: 0% | %Inh [8]: 0% | %Inh [9]: 0% | %Inh [10]: 0%

Cl.Cl.Nc1nc(-c2ccc3c(N)n[nH]c3c2)cc(N2CCCC(NC(=O)c3ccccc3)C2)n1 (stereo not drawn) [GSK2286775]
%Inh [1]: 0% | %Inh [2]: 5% | %Inh [3]: 0% | %Inh [4]: 0% | %Inh [5]: 0% | %Inh [6]: 0% | %Inh [7]: 0% | %Inh [8]: 0% | %Inh [9]: 6% | %Inh [10]: 14%

Cc1ccc(-n2nc(C(C)(C)C)cc2NC(=O)Nc2ccc(OCCN3CCOCC3)c3ccccc23)cc1 [GW839464]
%Inh [1]: 0% | %Inh [2]: 18% | %Inh [3]: 21% | %Inh [4]: 2% | %Inh [5]: 7% | %Inh [6]: 0% | %Inh [7]: 0% | %Inh [8]: 0% | %Inh [9]: 0% | %Inh [10]: 0%

Cl.Cl.NC[C@H](Cc1ccc(C(F)(F)F)cc1)NC(=O)c1cc(Br)c(-c2ccnc3[nH]ccc23)s1 [GSK1487252]
%Inh [1]: 0% | %Inh [2]: 0% | %Inh [3]: 0% | %Inh [4]: 47% | %Inh [5]: 0% | %Inh [6]: 0% | %Inh [7]: 0% | %Inh [8]: 0% | %Inh [9]: 77% | %Inh [10]: 23%

C[C@H]1Oc2cc(cnc2N)-c2c(nn(C)c2C#N)CN(C)C(=O)c2ccc(F)cc21
%Inh [1]: 0% | %Inh [2]: 15% | %Inh [3]: 9% | %Inh [4]: 0% | %Inh [5]: 6% | %Inh [6]: 6% | %Inh [7]: 0% | %Inh [8]: 30% | %Inh [9]: 83% | %Inh [10]: 65%

C[C@@H]1CCN(C(=O)CC#N)C[C@@H]1N(C)c1ncnc2[nH]ccc12
%Inh [1]: 0% | %Inh [2]: 0% | %Inh [5]: 0% | %Inh [6]: 0% | %Inh [7]: 0% | %Inh [8]: 0% | %Inh [9]: 0% | %Inh [10]: 0%

COc1ccc(C[C@@H](CN)NC(=O)c2cc(Br)c(-c3ccnc4[nH]ccc34)s2)cc1.Cl.Cl [GSK1389063]
%Inh [1]: 0% | %Inh [2]: 0% | %Inh [3]: 54% | %Inh [4]: 63% | %Inh [5]: 1% | %Inh [6]: 0% | %Inh [7]: 1% | %Inh [8]: 22% | %Inh [9]: 95.2% | %Inh [10]: 69%

Cc1ccc2c(-c3ccncc3)c(-c3ccc(F)cc3)nn2c1.Cl [GW461484]
%Inh [1]: 0% | %Inh [2]: 0% | %Inh [3]: 0% | %Inh [4]: 0% | %Inh [5]: 0% | %Inh [6]: 6% | %Inh [7]: 0% | %Inh [8]: 0% | %Inh [9]: 0% | %Inh [10]: 0%

Cl.Cl.NC[C@H](CC1CCCCC1)NC(=O)c1cc(Br)c(-c2ccnc3[nH]ccc23)s1 [GSK1581427]
%Inh [1]: 0% | %Inh [2]: 0% | %Inh [3]: 25% | %Inh [4]: 74% | %Inh [5]: 0% | %Inh [6]: 0% | %Inh [7]: 0% | %Inh [8]: 0% | %Inh [9]: 89% | %Inh [10]: 41%

CN(C)CCOc1ccc(-c2cc(-c3c[nH]nc3-c3ccccn3)ccn2)cc1 [GW835314]
%Inh [1]: 0% | %Inh [2]: 13% | %Inh [3]: 18% | %Inh [4]: 5% | %Inh [5]: 38% | %Inh [6]: 5% | %Inh [7]: 0% | %Inh [8]: 18% | %Inh [9]: 11% | %Inh [10]: 29%

Cc1n[nH]c2ccc(-c3cc(OC[C@@H](N)Cc4ccccc4)cnc3-c3ccoc3)cc12.O=C(O)C(F)(F)F.O=C(O)C(F)(F)F [GSK507358]
%Inh [1]: 0% | %Inh [2]: 0% | %Inh [3]: 0% | %Inh [4]: 0% | %Inh [5]: 0% | %Inh [6]: 0% | %Inh [7]: 37% | %Inh [8]: 36% | %Inh [9]: 82% | %Inh [10]: 35%

Cc1occc1-c1nc(N)c(OC[C@@H](N)Cc2c[nH]c3ccccc23)cc1-c1cc2c(C)n[nH]c2cn1 [GSK1660450]
%Inh [1]: 0% | %Inh [2]: 70% | %Inh [3]: 71% | %Inh [4]: 71% | %Inh [5]: 57% | %Inh [6]: 19% | %Inh [7]: 0% | %Inh [8]: 0% | %Inh [9]: 39% | %Inh [10]: 0%

C=CC(=O)Nc1cc2c(Nc3ccc(F)c(Cl)c3)ncnc2cc1OCCCN1CCOCC1 [GW781483]
%Inh [1]: 14% | %Inh [2]: 0% | %Inh [3]: 9% | %Inh [4]: 10% | %Inh [5]: 0% | %Inh [6]: 36% | %Inh [7]: 38% | %Inh [8]: 63% | %Inh [9]: 7% | %Inh [10]: 0%

NC(=O)c1cc(-c2ccccc2)cc2c(C3CCNCC3)c[nH]c12 [GSK301362]
%Inh [1]: 0% | %Inh [2]: 0% | %Inh [3]: 0% | %Inh [4]: 0% | %Inh [5]: 5% | %Inh [6]: 0% | %Inh [7]: 0% | %Inh [8]: 0% | %Inh [9]: 35% | %Inh [10]: 34%

CC(C)N1C(=O)Cc2cc(Nc3ncc(C(F)(F)F)c(NCc4cccc(S(C)(=O)=O)c4)n3)ccc21
%Inh [1]: 25% | %Inh [2]: 27% | %Inh [3]: 38% | %Inh [4]: 42% | %Inh [5]: 25% | %Inh [6]: 48% | %Inh [7]: 27% | %Inh [8]: 47% | %Inh [9]: 51% | %Inh [10]: 37%

Cc1cc2cn[nH]c2cc1-c1cccc2c(N)c(C(N)=O)nnc12
%Inh [1]: 16% | %Inh [2]: 0% | %Inh [3]: 5% | %Inh [4]: 0% | %Inh [5]: 0% | %Inh [6]: 36% | %Inh [7]: 28% | %Inh [8]: 45% | %Inh [9]: 58% | %Inh [10]: 68%

Cl.Oc1cc(-c2nc(-c3ccccc3)[nH]c2-c2ccncc2)ccc1Cl [SB-386023]
%Inh [1]: 0% | %Inh [2]: 0% | %Inh [3]: 2% | %Inh [4]: 0% | %Inh [5]: 9% | %Inh [6]: 21% | %Inh [7]: 0% | %Inh [8]: 2% | %Inh [9]: 7% | %Inh [10]: 23%

CCN(CC)CCCCNc1ncc2cc(-c3c(Cl)cccc3Cl)c(NC(=O)NC(C)(C)C)nc2n1
%Inh [1]: 8% | %Inh [2]: 0% | %Inh [3]: 23% | %Inh [4]: 1% | %Inh [5]: 2% | %Inh [6]: 13% | %Inh [7]: 23% | %Inh [9]: 34% | %Inh [10]: 0%

O=C(NCCCN1CCOC1=O)c1cnc(NCc2cc(Cl)ccc2Cl)nc1NC1CCCC1
%Inh [1]: 0% | %Inh [2]: 13% | %Inh [3]: 0% | %Inh [4]: 30% | %Inh [5]: 5% | %Inh [6]: 19% | %Inh [7]: 0% | %Inh [8]: 30% | %Inh [9]: 10% | %Inh [10]: 0%

CCn1c(-c2nonc2N)nc2c(C#CC(C)(C)O)nc(OCCN)cc21.Cl.Cl [GSK902056]
%Inh [1]: 0% | %Inh [2]: 0% | %Inh [3]: 0% | %Inh [4]: 0% | %Inh [5]: 0% | %Inh [6]: 28% | %Inh [7]: 0% | %Inh [8]: 0% | %Inh [9]: 37% | %Inh [10]: 26%

C[C@@H](Oc1cc(-c2cnn(C3CCNCC3)c2)cnc1N)c1c(Cl)ccc(F)c1Cl
%Inh [1]: 8% | %Inh [2]: 25% | %Inh [3]: 0% | %Inh [4]: 25% | %Inh [5]: 26% | %Inh [6]: 0% | %Inh [7]: 12% | %Inh [8]: 20% | %Inh [9]: 18% | %Inh [10]: 43%

Nc1nc(Nc2ccccc2)cc(-c2ccc3c(N)n[nH]c3c2)n1 [GSK2225749]
%Inh [1]: 0% | %Inh [2]: 8% | %Inh [3]: 0% | %Inh [4]: 0% | %Inh [5]: 8% | %Inh [6]: 18% | %Inh [7]: 0% | %Inh [8]: 9% | %Inh [9]: 5% | %Inh [10]: 23%

CN(C)CC(O)COc1ccc(Nc2nccc(-c3cnn4nc(N5CCOCC5)ccc34)n2)cc1 (stereo not drawn) [GW767488]
%Inh [1]: 23% | %Inh [2]: 24% | %Inh [3]: 20% | %Inh [4]: 19% | %Inh [5]: 23% | %Inh [6]: 0% | %Inh [7]: 24% | %Inh [8]: 34% | %Inh [9]: 82% | %Inh [10]: 60%

Cc1cc(C(=O)Nc2ccc(Oc3ccc4nc(NC(=O)C5CC5)cn4n3)cc2)nn1-c1ccccc1
%Inh [1]: 0% | %Inh [2]: 9% | %Inh [3]: 3% | %Inh [4]: 7% | %Inh [5]: 44% | %Inh [6]: 16% | %Inh [7]: 0% | %Inh [8]: 17% | %Inh [9]: 0% | %Inh [10]: 0%

CCN(CC)CCOc1ccc(Nc2ncc3cc(-c4c(Cl)cccc4Cl)c(=O)n(C)c3n2)cc1 [SB-601273]
%Inh [1]: 0% | %Inh [2]: 20% | %Inh [3]: 87% | %Inh [4]: 84% | %Inh [5]: 6% | %Inh [6]: 48% | %Inh [7]: 98.1% | %Inh [8]: 98.7% | %Inh [9]: 38% | %Inh [10]: 47%
